From ChEMBL document CHEMBL3988442, “University of Dundee, Small-Polar-MMV Screening Library” (2021)
In all, about 48,000 compounds went through this assay and about 13,000 (27%) showed an effect of 50% or more. The list shows a part of the results.

Test system: Wolbachia pipientis
Test: Anti-Wolbachia Cell-Based Screen
Assay type: functional
Design: scale not given: in the data most compounds retested in dose-response had high values
Settings: 5 µM

In order of falling “Percent Effect” value:
1. Cc1cc(C)n(CC2CCCN2C(=O)c2cnc3n[nH]c(C)c3c2)n1 (stereo not given)  152.9%
2. Cc1cnn(CC2CCCCN2C(=O)c2cnc3n[nH]c(C)c3c2)c1 (stereo not given)  131.8%
3. O=C(O)Cn1ccc(=O)c2ccc(Cl)cc21  126.4%
4. COc1cc(-c2cc(N)ncn2)cc(OC)c1OC  113.5%
5. COc1cc(-c2cc(OC)c(OC)c(OC)c2)ncn1  111%
6. COc1cc(-c2cc(=O)[nH]cn2)cc(OC)c1OC  108.3%
7. O=C(O)Cn1ccc(=O)c2ccccc21  101.5%
8. O=C(O)Cn1ccc(=O)c2cc(Cl)ccc21  96.7%
9. CNc1cc(-c2cc(OC)c(OC)c(OC)c2)ncn1  63.03%
10. COc1cc(-c2cnnc(NCCCOC(C)C)n2)cc(OC)c1OC  29.72%
11. O=C(Cn1cc(C(=O)O)ccc1=O)Nc1ccc(Cl)cc1F  21.2%
12. CCN(Cc1ccoc1)C(C(N)=O)c1ccc(Br)cc1 (stereo not given)  13.69%
13. O=C(Cn1ccc(=O)c2ccccc21)Nc1cnccc1O  11.9%
14. CC(=O)c1cn(CCC(=O)NCCC(=O)O)c2ccccc12  11.28%
15. Cc1ccc(Cl)cc1NC(=O)Cn1cc(C(=O)O)ccc1=O  11.02%
16. COc1cc(F)ccc1-c1cnc(N)cn1  4.903%
17. CCC(=O)N1CCN(C(=O)NCc2c(C)cc(C)cc2C)CC1  2.244%
18. Cc1cnn(CC2CCCN2C(=O)c2cnc3n[nH]c(C)c3c2)c1 (stereo not given)  1.676%
19. Cc1ccccc1C(O)CNS(=O)(=O)Cc1cccc(C#N)c1 (stereo not given)  1.082%
20. CC(=O)N1CCCN(C(=O)c2cnc3n[nH]c(C)c3c2)CC1  0.885%
21. COc1cc(N2CCc3ncnc(-c4ccoc4)c3CC2)ncn1  -1.629%
22. CC(=O)NC1CCCN(C(=O)Nc2cnc3c(cnn3C(C)C)c2)C1 (stereo not given)  -1.693%
23. Cc1cc(=O)[nH]c(SCC(=O)N(C)CC2Cc3ccccc3CN2C)n1 (stereo not given)  -1.755%
24. O=C(NCCc1cc(=O)[nH]cn1)c1[nH]nc2c1CCCC2  -3.827%
25. CN(CC(N)=O)C(=O)CCCn1ccc2cc(Cl)ccc21  -3.904%
26. O=C(NCc1nncn1-c1ccccc1)C1CC(=O)N(CC2CC2)C1 (stereo not given)  -5.786%
27. CC1CCN(S(=O)(=O)N2CCc3c(c(C(=O)O)nn3CC3CC3)C2)CC1  -12.69%
28. COc1cc(N(C)Cc2cc(C(C)(C)C)n[nH]2)ncn1  -14.87%
29. COc1ccc(-c2cc(N)ccn2)c(OC)c1OC  -25.01%
30. CC(=O)Cn1cc(C#N)c(=O)c2cc(Br)ccc21  -39.25%
